Experimental data published in PubChem BioAssay AID1159580 (chemical genetic matrix, 2015).
“And” between values parts separate entries of the source, which are not always exact repeats. Equal entries are not always repeated. Out of some 5,500 compounds screened, about 2,000 (36%) were called active. Another 18% or so got no clear call; they are omitted. Rule as the data show it: active = normalized growth mostly below about 0.91 (no sharp cut-off); inconclusive = no clear call, values can overlap the other calls; inactive = mostly above about 0.92. The list shows a part of the results.

Assay: chemical genetic growth profiling, strain panel (AID 1159580);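 also: tested at 20 µM; growth read once vehicle control cultures reached saturation at 30 °C; 1 = growth at the plate median or of vehicle wells; lower values mean less growth of the strain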
Conditions: S. cerevisiae deletion strains, growth OD

Measured: normalized growth

CC(=O)O[C@@H]1C[C@@]2(C)[C@H](c3ccoc3)C[C@H]3O[C@]32[C@]2(C)C(=O)C(O)=C3C(C)(C)C(=O)C=C[C@]3(C)C12 (some centres not stated)
inactive: locus YAL021C, strain ccr4, stronger effect = lower value 0.983 | locus YAL030W, strain snc1, stronger effect = lower value 0.968 | locus YBL061C, strain skt5, stronger effect = lower value 0.953 | locus YBR021W, strain FUR4, stronger effect = lower value 1.05 | locus YBR023C, strain chs3, stronger effect = lower value 0.947 | locus YBR171W, strain sec66, stronger effect = lower value 0.929 | locus YBR229C, strain ROT2, stronger effect = lower value 0.927 | locus YBR231C, strain swc5, stronger effect = lower value 0.94 | locus YBR279W, strain paf1, stronger effect = lower value 0.97 | locus YCL016C, strain dcc1, stronger effect = lower value 0.969 | locus YCL061C, strain MRC1, stronger effect = lower value 0.96 | locus YCL069W, strain vba3, stronger effect = lower value 0.956 | locus YCR088W, strain abp1, stronger effect = lower value 0.951 | locus YDL005C, strain med2, stronger effect = lower value 0.958 | locus YDL035C, strain GPR1, stronger effect = lower value 0.914 | locus YDL040C, strain nat1, stronger effect = lower value 0.953 | locus YDL101C, strain DUN1, stronger effect = lower value 0.933 | locus YDL134C, strain PPH21, stronger effect = lower value 0.921 | locus YDL185W, strain tfp1, stronger effect = lower value 0.931 | locus YDR001C, strain nth1, stronger effect = lower value 0.968 | locus YDR069C, strain doa4, stronger effect = lower value 0.942 | locus YDR150W, strain NUM1, stronger effect = lower value 0.969 | locus YDR195W, strain ref2 1.04 | locus YDR297W, strain sur2, stronger effect = lower value 0.954 | locus YDR334W, strain swr1, stronger effect = lower value 0.963 | locus YDR335W, strain msn5, stronger effect = lower value 0.969 | locus YDR388W, stronger effect = lower value 0.951 | locus YEL003W, strain gim4, stronger effect = lower value 0.927 | locus YEL037C, strain rad23, stronger effect = lower value 0.961 | locus YEL061C, strain CIN8 (second series), stronger effect = lower value 0.955 | locus YEL061C, strain CIN8, stronger effect = lower value 0.965 | locus YER015W, strain faa2, stronger effect = lower value 0.966 | locus YER016W, strain bim1, stronger effect = lower value 0.953 | locus YER110C, stronger effect = lower value 0.953 | locus YER111C, strain swi4, stronger effect = lower value 0.94 | locus YFR010W, strain ubp6, stronger effect = lower value 0.955 | locus YGL078C, strain dbp3, stronger effect = lower value 0.975 | locus YGL167C, strain pmr1, stronger effect = lower value 0.957 | locus YGL173C, strain kem1, stronger effect = lower value 0.924 | locus YGL227W, strain vid30, stronger effect = lower value 0.964 | locus YGL240W, strain doc1, stronger effect = lower value 0.94 | locus YGL248W, strain PDE1, stronger effect = lower value 0.933 | locus YGR135W, strain pre9, stronger effect = lower value 0.954 | locus YHR013C, strain ard1, stronger effect = lower value 0.853 | locus YHR027C, strain rpn1, stronger effect = lower value 0.965 | locus YHR030C, strain SLT2, stronger effect = lower value 0.887 | locus YHR079C, strain IRE1 (second series), stronger effect = lower value 0.952 | locus YHR079C, strain IRE1, stronger effect = lower value 0.926 | locus YHR094C, strain hxt1, stronger effect = lower value 0.957 | locus YHR200W, strain rpn10, stronger effect = lower value 0.943 | locus YIL073C, strain SPO22, stronger effect = lower value 0.811 | locus YIL125W, strain kgd1, stronger effect = lower value 0.966 | locus YIR030C, strain dcg1, stronger effect = lower value 0.959 | locus YJL092W, strain hpr5, stronger effect = lower value 0.945 | locus YJL095W, strain BCK1 (second series), stronger effect = lower value 0.967 | locus YJL115W, strain asf1, stronger effect = lower value 0.98 | locus YJL134W, strain LCB3, stronger effect = lower value 0.958 | locus YJL154C, strain vps35, stronger effect = lower value 0.985 | locus YJL164C, strain tpk1, stronger effect = lower value 0.927 | locus YJL168C, strain set2, stronger effect = lower value 0.961
0.749 (active) and 0.918 (inactive): locus YJL095W, strain BCK1, stronger effect = lower value
active: locus YAL026C, strain drs2, stronger effect = lower value 0.892 | locus YBR009C, strain hhf1, stronger effect = lower value 0.867 | locus YCL011C, strain gbp2, stronger effect = lower value 0.88 | locus YCL029C, strain bik1, stronger effect = lower value 0.907 | locus YDL074C, strain BRE1, stronger effect = lower value 0.754 | locus YDL192W, strain arf1, stronger effect = lower value 0.822 | locus YDR101C, strain arx1, stronger effect = lower value 0.908 | locus YDR137W, strain rgp1, stronger effect = lower value 0.639 | locus YDR159W, strain sac3, stronger effect = lower value 0.777 | locus YDR162C, strain NBP2, stronger effect = lower value 0.658 | locus YDR318W, strain mcm21, stronger effect = lower value 0.844 | locus YDR392W, strain spt3, stronger effect = lower value 0.326 | locus YDR502C, strain sam2, stronger effect = lower value 0.896 | locus YER155C, strain BEM2 (second series), stronger effect = lower value 0.826 | locus YER155C, strain BEM2, stronger effect = lower value 0.902 | locus YER167W, strain BCK2, stronger effect = lower value 0.896 | locus YGL086W, strain mad1, stronger effect = lower value 0.839 | locus YGL253W, strain hxk2, stronger effect = lower value 0.866 | locus YGR078C, strain PAC10, stronger effect = lower value 0.844 | locus YGR229C, strain SMI1, stronger effect = lower value 0.787 | locus YGR252W, strain gcn5, stronger effect = lower value 0.74 | locus YHR129C, strain ARP1, stronger effect = lower value 0.889 | locus YHR142W, strain chs7, stronger effect = lower value 0.861 | locus YIL066C, strain RNR3, stronger effect = lower value 0.766 | locus YJL129C, strain trk1, stronger effect = lower value 0.822 | locus YJL166W, strain qcr8, stronger effect = lower value 0.873
